Experimental findings from ChEMBL document CHEMBL2218924, “A broad activity screen in support of a chemogenomic map for kinase signalling research and drug discovery” (Biochem J, 2013) are described below.

SMILES strings stand for the structures.

Serine/threonine-protein kinase PAK 4 (Homo sapiens), sequence (O96013 whole entry, looked up): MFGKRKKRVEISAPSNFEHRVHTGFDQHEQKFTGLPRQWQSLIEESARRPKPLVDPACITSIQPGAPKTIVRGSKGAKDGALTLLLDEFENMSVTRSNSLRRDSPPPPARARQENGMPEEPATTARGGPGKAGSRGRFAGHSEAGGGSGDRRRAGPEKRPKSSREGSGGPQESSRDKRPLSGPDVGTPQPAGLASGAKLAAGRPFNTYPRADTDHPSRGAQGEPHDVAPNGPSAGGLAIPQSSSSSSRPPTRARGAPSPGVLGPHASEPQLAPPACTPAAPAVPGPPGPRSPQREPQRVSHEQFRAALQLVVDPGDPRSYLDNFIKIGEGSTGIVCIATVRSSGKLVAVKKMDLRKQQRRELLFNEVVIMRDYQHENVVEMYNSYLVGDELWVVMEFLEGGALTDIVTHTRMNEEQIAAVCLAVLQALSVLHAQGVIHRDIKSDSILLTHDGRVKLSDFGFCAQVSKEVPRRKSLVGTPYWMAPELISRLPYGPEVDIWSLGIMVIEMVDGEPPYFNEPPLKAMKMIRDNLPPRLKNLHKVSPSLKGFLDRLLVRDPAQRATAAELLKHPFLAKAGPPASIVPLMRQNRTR

The first test addresses Serine/threonine-protein kinase PAK 4 (Homo sapiens) (UniProt O96013). The settings on record: at 1 µM.
For `c1cc(-c2cnn3cc(-c4ccc(OCCN5CCCCC5)cc4)cnc23)ccn1`, the residual activity was 84%.

For the compound `O=c1[nH]c2ccccc2n1C1CCN(Cc2ccc(-c3nc4cc5[nH]cnc5cc4nc3-c3ccccc3)cc2)CC1`, the residual activity worked out at 98%.

Take `O=C1Nc2ccc3ncsc3c2/C1=C/c1c[nH]cn1`: the residual activity was found to be 67%.

Regarding `CC(C)[C@H](CO)Nc1nc(Nc2cccc(Cl)c2)c2ncn(C(C)C)c2n1`, the residual activity turned out to be 31%.

Consider `CCc1nc(-c2ccc(OC)cc2)[nH]c1-c1ccncc1`, for which the residual activity came out at 111%.

Consider `COC(=O)[C@@]1(O)C[C@H]2O[C@]1(C)n1c3ccccc3c3c4c(c5c6ccccc6n2c5c31)C(=O)NC4`, for which the residual activity came out at 3%.

On to `COc1cc2ncnc(Nc3ccc(OCc4ccccc4)cc3)c2cc1OC`, for which the residual activity was found to be 107%.

`C[S+]([O-])c1ccc(-c2nc(-c3ccc(F)cc3)c(-c3ccncc3)[nH]2)cc1` (stereo not given): the residual activity came to 106%.

On to `CC(C)(C)c1cc(C=C(C#N)C#N)cc(Br)c1O`, for which the residual activity amounted to 113%.

For `O=[N+]([O-])/C=C/c1ccc2c(c1)OCO2`, the residual activity turned out to be 91%.

As for `CCn1cnc2c(Nc3cccc(Cl)c3)nc(N[C@@H]3CCCC[C@@H]3N)nc21`, the residual activity was 30%.

For the compound `O=C1NC(=O)c2c1c1c3ccccc3n3c1c1c2c2ccccc2n1C1CCC3O1`, the residual activity came to 84%.

The next test shares this target. The settings on record: at 10 µM.
Regarding `c1cc(-c2cnn3cc(-c4ccc(OCCN5CCCCC5)cc4)cnc23)ccn1`, the residual activity came to 77%.

With `O=c1[nH]c2ccccc2n1C1CCN(Cc2ccc(-c3nc4cc5[nH]cnc5cc4nc3-c3ccccc3)cc2)CC1`, the residual activity turned out to be 74%.

With `O=C1Nc2ccc3ncsc3c2/C1=C/c1c[nH]cn1`, the residual activity amounted to 22%.

As to `CC(C)[C@H](CO)Nc1nc(Nc2cccc(Cl)c2)c2ncn(C(C)C)c2n1`, the residual activity worked out at 4%.

As to `CCc1nc(-c2ccc(OC)cc2)[nH]c1-c1ccncc1`, the residual activity worked out at 100%.

For the compound `COC(=O)[C@@]1(O)C[C@H]2O[C@]1(C)n1c3ccccc3c3c4c(c5c6ccccc6n2c5c31)C(=O)NC4`, the residual activity turned out to be 0%.

On to `COc1cc2ncnc(Nc3ccc(OCc4ccccc4)cc3)c2cc1OC`, for which the residual activity turned out to be 97%.

Take `C[S+]([O-])c1ccc(-c2nc(-c3ccc(F)cc3)c(-c3ccncc3)[nH]2)cc1` (stereo not given): the residual activity amounted to 106%.

Consider `CC(C)(C)c1cc(C=C(C#N)C#N)cc(Br)c1O`, for which the residual activity was found to be 100%.

On to `O=[N+]([O-])/C=C/c1ccc2c(c1)OCO2`, for which the residual activity was 93%.

For the compound `CCn1cnc2c(Nc3cccc(Cl)c3)nc(N[C@@H]3CCCC[C@@H]3N)nc21`, the residual activity came to 7%.

As to `O=C1NC(=O)c2c1c1c3ccccc3n3c1c1c2c2ccccc2n1C1CCC3O1`, the residual activity is 64%.

On to `COc1ccc2c(c1)/C(=C/c1cnc[nH]1)C(=O)N2`, for which the residual activity worked out at 46%.
